High-throughput results deposited in PubChem BioAssay by The Scripps Research Institute Molecular Screening Center.
GPR151 ag – activators of human GPR151; hit rate 1% among 650,000; Q8TDV0; PathHunter beta-arrestin GPR151 cells, luminescence; AID 1508602; activation, % at 11.2 µM; in the data active = activation above about 4.9%;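 note: 0% = median of compound wells and 100% = cells with positive control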
FBW7 act – human FBW7 E3 ligase activation, primary screen; Q969H0; AlphaScreen FBW7–phospho-cyclin E peptide binding, activator screen; hit rate 0.13% among 650,000; normalized activity (activation), % at 26.1 µM; in the data active = normalized activity above about 1.9%;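 note: purified mutant Fbw7 with reduced substrate affinity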
TEAD-YAP inh – TEAD-YAP interaction inhibition | inhibition, % at 9.12 µM | hit rate 1.4% among 640,000 | HEK-TIYL cells, TEAD-Gal4/YAP UAS-luciferase luminescence; in the data active = inhibition above about 32%;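 note: 0% = median of test compound wells and 100% = reference inhibitor wells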
MITF primary – blocks human microphthalmia-associated transcription factor. O75030. AlphaScreen MITF homodimerization, bead proximity signal. inhibition, % at 2.6 µM. hit rate 0.91% among 650,000. AID 1259374; in the data active = inhibition above about 50%;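 note: 0% = vehicle wells with protein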
Target sequence (O75030 whole entry, looked up): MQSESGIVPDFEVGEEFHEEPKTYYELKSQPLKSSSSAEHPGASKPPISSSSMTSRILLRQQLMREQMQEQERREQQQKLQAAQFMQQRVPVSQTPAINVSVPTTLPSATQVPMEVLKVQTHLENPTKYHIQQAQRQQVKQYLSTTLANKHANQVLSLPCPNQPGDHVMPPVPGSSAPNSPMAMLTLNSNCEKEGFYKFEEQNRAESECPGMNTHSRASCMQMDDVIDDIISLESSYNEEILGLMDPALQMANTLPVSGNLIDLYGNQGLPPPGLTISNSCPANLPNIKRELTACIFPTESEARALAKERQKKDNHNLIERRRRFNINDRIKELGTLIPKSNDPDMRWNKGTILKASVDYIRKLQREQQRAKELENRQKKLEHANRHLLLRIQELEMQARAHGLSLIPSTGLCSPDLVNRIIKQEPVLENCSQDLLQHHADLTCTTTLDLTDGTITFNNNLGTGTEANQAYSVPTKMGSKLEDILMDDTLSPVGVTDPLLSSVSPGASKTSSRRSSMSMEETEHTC
GPR151 conf act – confirmation of human GPR151 activators. shares compounds with GPR151 ag. GPR151 PathHunter beta-arrestin cells, luminescence, 90 min; % of EA-reagent control over plate median. activation, % at 11.2 µM. 6,700 tested, under 10 active;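 active = mean percent activation across replicates above the confirmation screen cutoff of 4.91%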
GPR119 counter – counter-screen for GPR151 activators: effect on human GPR119 | AID 1508611 | shares compounds with GPR151 ag | hit rate 0.3% among 6,700 | GPR119 PathHunter beta-arrestin cells, luminescence, 90 min; 0 = compound-well median, 100 = enzyme-acceptor control | activation, % at 11.2 µM;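 active = mean percent activation in the counterscreen above 29.09%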;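 note: counterscreen on off-target GPR119 to flag nonselective hits from the GPR151 activator screen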
An asterisk follows results filed as active; nt = no result given. The list is not random: actives were taken first. Their share in the collection is about 3.4%.

SMILES	GPR151 ag	FBW7 act	TEAD-YAP inh	MITF primary	GPR151 conf act	GPR119 counter
[O-]/[N+](=C\c1ccncc1)c1ccc(Cl)cc1	5.2*	0	5	-1	2	13
COc1cc([N+](=O)[O-])cc(/C=C2/C(=O)NC(=O)N(c3cccc(C)c3)C2=O)c1O	5.3*	0	4	2	1	7
CSc1ccccc1C(=O)N(C)Cc1ccccc1	5.8*	1	-10	3	0	9
c1ccc(-c2cc(N3CCCCC3)nc(-c3ccncc3)n2)nc1	9.4*	0	11	3	-1	-6
O=C1N=C(N2CCCC2C(=O)O)S/C1=C\c1ccco1 (centres undefined)	11*	0	7	4	-2	-5
CCNc1nc(Nc2ccc(NC(C)=O)cc2)c2ncn(-c3ccccc3)c2n1	1	0	-8	20	nt	nt
Cc1[nH]n(-c2ccccc2)c(=S)c1C=Nc1ccc(Cl)cc1	1	0	5	14	nt	nt
Cc1sc(N=C(N)N)nc1-c1ccc2c(c1)CCN2C(=O)C1CCCCC1	5.1*	0	5	6	0	-1
CCOc1ccc2nc(Nc3nccc(C)n3)nc(C)c2c1	9.0*	0	-23	1	0	5
O=C(Cn1nnc(-c2ccc([N+](=O)[O-])cc2)n1)NCC1CC1	5.9*	0	-5	14	1	5
CCOC(=O)c1c(C)n(C)c2ccc(OCC(O)Cn3nnc4ccccc43)cc12 (centres undefined)	6.0*	0	12	12	0	4
Cc1ccc(OCCNC(=O)C(=O)Nc2ccccc2F)cc1C	5.2*	0	1	1	1	-3
Cc1cc(-c2nnc(SCC(=O)N3CCc4ccccc43)o2)no1	0	0	-1	-3	nt	nt
Cn1ncc2c(N3CCN(Cc4ccc5c(c4)OCO5)CC3)ncnc21	1	1	2	6	nt	nt
O=C(CC1(O)C(=O)Nc2ccc(Br)cc21)c1cccc2ccccc12 (centres undefined)	-1	0	4	-1	nt	nt
O=C(Nc1ccccc1C(=O)c1ccccc1)c1ccc(Nc2nc(-c3ccccc3)c3cc(Cl)ccc3n2)cc1	8.5*	0	-1	-3	1	16
COCCCN1C(=S)NC2c3cc(Br)ccc3OC1(C)C2C (centres undefined)	2	0	0	19	nt	nt
COc1cccc2sc(N3CCN(c4nc5ccccc5s4)CC3)nc12	2	0	-3	6	nt	nt
COc1ccc(C2CC(=O)C3=C(C2)Nc2ccccc2NC3c2ccc(F)c(Br)c2)cc1OC (centres undefined)	0	0	-3	0	nt	nt
COCCC(=O)Nc1ccc2c(c1)CN(S(=O)(=O)N1CCCC1)CC2	7.5*	0	1	3	0	0
CC(C)CCN1C(=O)c2ccc(C(=O)OCC(=O)NC(=O)NCc3ccco3)cc2C1=O	0	0	3	3	nt	nt
CCOC(=O)c1cc(-c2ccccc2)oc1CN1CCOCC1	8.9*	0	7	19	0	8
O=C(CN1CCCC(O)C1)N1c2ccccc2Sc2ccc(C(F)(F)F)cc21 (centres undefined)	9.5*	0	2	23	0	-4
Cc1ccc(-c2nc(C3CCCN3C(=O)CCCC(=O)O)n3ccccc23)cc1 (centres undefined)	5.5*	-1	-13	4	0	-2
CCOC(=O)N1CCC(N(CCN(C)C)C(=S)Nc2cc(C)cc(C)c2)CC1	7.7*	0	-10	-2	0	4
SMILES	GPR151 ag	FBW7 act	TEAD-YAP inh	MITF primary	GPR151 conf act	GPR119 counter
CCN1C=C\C(=C/C=C(/C=C/c2cc[n+](CC)cc2)c2cc[n+](CC)c3ccccc23)c2ccccc21	0	0	7	1	nt	nt
C=CCCC(=O)NCc1cc(NS(=O)(=O)c2ccccc2Cl)cc(C(=O)OC)c1	0	1	3	1	nt	nt
COc1ccc(N2CCN(Cc3ccc([N+](=O)[O-])s3)CC2)cc1	5.1*	0	4	56*	0	9
CCN(C(C)=O)c1nc2ccccc2s1	2	0	-21	-5	nt	nt
CN1C(C(=O)c2ccccc2)=C(N)c2ccccc2S1(=O)=O	-1	0	13	-3	nt	nt
CC(=O)Nc1ccc(Nc2nc(Nc3cccc(N(C)C)c3)ncc2C)cc1	5.5*	0	8	7	-1	-12
O=C(CCc1nnc(CCc2c[nH]c3ccccc23)o1)N1CCCCCCC1	6.6*	0	-4	0	0	0
O=c1[nH]c2ccccc2nc1C(F)(F)C(F)(F)C(F)(F)C(F)F	5.5*	0	14	-7	0	-4
O=[N+]([O-])c1ccccc1N1CCN(S(=O)(=O)c2ccc3ccccc3c2)CC1	3	0	6	1	nt	nt
Cc1cnc(-c2ccc(C(N)=O)cc2)nc1NCCN1CCOCC1	5.5*	0	6	-1	-1	4
CCS(=O)(=O)n1nc(-c2ccccc2)nc1NCc1ccco1	12*	0	-10	-8	0	4
Clc1ccc(CN2CCc3nc(-c4ccccn4)nc(N4CCOCC4)c3C2)s1	5.1*	-1	-1	16	1	10
NC(=O)C1CCN(C(c2ccccc2F)c2sc3nc(-c4ccco4)nn3c2O)CC1 (centres undefined)	1	0	-8	-12	nt	nt
CCOC(=O)c1c(-c2ccc(OC)cc2)csc1NC(=O)CCCC(=O)O	0	0	7	-5	nt	nt
CCCCC(Sc1nc2ccccc2c2nc(-c3ccccc3OC)nn12)C(=O)OCC (centres undefined)	5.4*	0	-8	-3	0	2
CCCCNC(=O)c1cnn2c(C)c(Cc3cccc(Cl)c3)c(C)nc12	0	0	-6	16	nt	nt
CCC(=O)Nc1ccc(S(=O)(=O)Nc2cc(OC)nc(OC)n2)cc1	1	0	5	-4	nt	nt
O=C(Nc1ccc(Oc2cccc(Oc3ccc(NC(=O)c4ccccc4F)cc3)c2)cc1)c1ccccc1F	18*	0	-2	12	-1	-10
CCOc1ccccc1C1C(C(=O)OC)=C(N)OC2=C1C(=O)CCC2 (centres undefined)	6.0*	1	1	12	1	6
CCOC(=O)C1=NN(C(=O)Cc2ccccc2)C(O)(C(C)(C)C)C1 (centres undefined)	0	0	13	-6	nt	nt
COCCCn1c(SCC(=O)Nc2nc(C)cs2)nnc1-c1ccoc1C	0	0	6	1	nt	nt
CCCCn1c(=NC(=O)C(C)(C)C)c(C(=O)OCC)cc2c(=O)n3ccccc3nc21	5.3*	0	10	1	0	14
Cc1ccc(S(=O)(=O)N2C(=O)CCC2C(=O)O/N=C(\N)c2ccccn2)cc1 (centres undefined)	0	1	3	14	nt	nt
COc1cccc(OC)c1NC(=O)CC(Cc1ccc(Cl)cc1)C(=O)O (centres undefined)	5.0*	0	-6	10	0	-5
